Test results reported in PubChem BioAssay (NCI).
About 79,000 compounds went through this panel and 15% of them were active in at least one assay; those are over-represented in the sample as a whole. No stated cut-off is given here; in the data, active means growth inhibition above about 70%; inactive means the rest.

Key:
[1] = NCI Yeast Anticancer Drug Screen. Data for the rad50 strain (AID 155);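 further: 0% = growth of vehicle-only cultures of the same strain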; conditions: S. cerevisiae rad50 strain growth inhibition; at 50.0 µM; active compounds read high
Summary of the method: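 Cells are treated with compound, grown, and their growth is then scored against vehicle-only cultures of the same repair-deficient yeast strain.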

[2] = NCI Yeast Anticancer Drug Screen. Data for the mec2-1 strain (AID 157); conditions: S. cerevisiae mec2-1 strain, at 50.0 µM, active compounds read high
Summary of the method: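 mec2-1 yeast strain, carrying an alteration in DNA damage repair or cell cycle control, was exposed to compounds; growth inhibition was measured relative to vehicle-treated controls.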

[3] = NCI Yeast Anticancer Drug Screen. Data for the sgs1 mgt1 strain (AID 161);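 further: 0% = growth of cultures given vehicle only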; conditions: S. cerevisiae sgs1 mgt1 strain, at 50.0 µM, active compounds read high
Summary of the method: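 Percent growth inhibition was derived by comparing compound-exposed mutant yeast with vehicle-exposed cultures. The strain carries alterations in DNA damage repair.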

[4] = NCI Yeast Anticancer Drug Screen. Data for the cln2 rad14 strain (AID 165);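 further: 0% = growth equal to vehicle treated cultures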; conditions: S. cerevisiae cln2 rad14 strain, at 50.0 µM, active compounds read high
Summary of the method: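 Yeast carrying cln2 and rad14 alterations (cell cycle control and DNA damage repair) were exposed to compounds. Growth inhibition was measured against vehicle-treated controls.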

[5] = NCI Yeast Anticancer Drug Screen. Data for the bub3 strain (AID 167); conditions: S. cerevisiae bub3 mutant strain, at 50.0 µM, active compounds read high
Summary of the method: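 Part of a panel of yeast mutants defective in DNA damage repair or cell cycle regulation. Each strain is grown with compound, and inhibition is calculated relative to solvent-treated cultures.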

[6] = NCI Yeast Anticancer Drug Screen. Data for the mlh1 rad18 strain (AID 175); conditions: S. cerevisiae mlh1 rad18 strain growth inhibition; at 50.0 µM; active compounds read high
Summary of the method: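 Growth inhibition of the yeast strain was measured after compound exposure and expressed relative to vehicle-treated controls. The strain carries defined defects in DNA damage repair.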

Measured: growth inhibition

O=C1CN(N2C(=O)CSC2C23CC4CC(CC(C4)C2)C3)C(=O)CN1c1ccccc1 (stereo unspecified)
inactive: [1] 7.2% | [2] 2.1% | [3] 13% | [4] 24.8% | [5] -2.6% | [6] 12.8%

Cc1ccc2cccc(C)c2n1
inactive: [1] -14.9% | [2] -26.6% | [3] -45.3% | [4] -6.7% | [5] -29.6% | [6] -23.5%

COc1ccc(NC(=O)CC(=O)NN)cc1
inactive: [1] -5.4% | [2] -0.05% | [3] 3.4% | [4] -1.5% | [5] -9.55% | [6] 9.2%

Nc1nnnn1-c1cccc(Cl)c1
inactive: [1] 7.5% | [2] 0.35% | [3] 1.6% | [4] -18.8% | [5] -2.4% | [6] 10.6%

O=S(=O)(OCC(F)(F)F)c1ccccc1
inactive: [1] 16.4% | [2] 8.25% | [3] 14.7% | [4] -2.8% | [5] -8.8% | [6] -10.4%

O=C(Nc1cccc(C(=O)Nc2ccc(S(=O)(=O)O)c3cc(S(=O)(=O)O)cc(S(=O)(=O)O)c23)c1)Nc1cccc(C(=O)Nc2cccc3c(S(=O)(=O)O)c(S(=O)(=O)O)cc(S(=O)(=O)O)c23)c1
inactive: [1] -0.25% | [2] 7.2% | [3] 0.65% | [4] 47.9% | [5] 12.9% | [6] 13.7%

Cn1c2ccccc2c(=O)c2c(O)cc3c(c21)C=CC1(CCCCC1)O3
inactive: [1] -4.75% | [2] 11.4% | [3] -2.25% | [4] 19.1% | [5] -5.65% | [6] 25.1%

CC(=O)Oc1cc2c(cc1Cc1ccc3c(c1)OCO3)OCO2
inactive: [1] -18.6% | [2] -17.2% | [3] -7% | [4] -6.2% | [5] 15.9% | [6] -14.5%

CN(C)C(CN)CC1=C(CC(CN)N(C)C)CCC1 (stereo unspecified)
inactive: [1] -15.5% | [2] 5.25% | [3] -5.5% | [4] -1% | [5] -5.25% | [6] 17.6%

CC1=Nc2nc3ccccc3n2C(C)(C)C1
inactive: [1] 14.6% | [2] 18.8% | [3] 11.6% | [4] -3.95% | [5] -0.2% | [6] -34.1%

N=C(N)n1ncc2c1CCCC2=O
inactive: [1] -17.4% | [2] 19.9% | [3] -6.1% | [4] -20.2% | [5] 6.1% | [6] 1.75%

CC(=O)CC(=O)C1CCC(C(=O)CC(C)=O)CC1 (stereo unspecified)
inactive: [1] -3.7% | [2] 6.2% | [3] 0.65% | [4] -28.1% | [5] -0.7% | [6] -13.2%

O=C(c1nc2ccccc2[nH]c1=O)C(O)c1ccccc1 (stereo unspecified)
inactive: [1] 6.9% | [2] -23.6% | [3] -3.1% | [4] 17.4% | [5] -12.8% | [6] -2.2%

N#CC(c1ccccc1)C1CCN(Cc2ccccc2)CC1 (stereo unspecified)
inactive: [1] 45.8% | [2] 20.8% | [3] 48.1% | [4] 47.8% | [5] 45.8% | [6] 33.1%

COC(=O)c1nc2nnc(N)n2c(-c2ccc(Cl)cc2)c1C
inactive: [1] -6.3% | [2] 11.1% | [3] 7.25% | [4] -15.9% | [5] -4.35% | [6] 0.75%

COC(OC)c1cccc2c1C(=O)CCC1(CC2)OCCCCO1
inactive: [1] 0.3% | [2] -21.1% | [3] -22.8% | [4] 3.6% | [5] -39.9% | [6] -11.2%

CCCCCCC(=O)/C=C/c1cccc(OCc2cccc(Cl)c2)c1
inactive: [1] 24.4% | [2] 16.8% | [3] 19.1% | [4] 16.8% | [5] 1.55% | [6] 4.65%

CNOCc1ccc(C(=O)NC(C)C)cc1
inactive: [1] 12.2% | [2] 17.6% | [3] 2.8% | [4] -30.9% | [5] 11.7% | [6] 17.5%

C/C(=N\NC(=S)Nc1cccc2cccc(S(=O)(=O)O)c12)c1ccccn1
inactive: [1] 3.4% | [2] -0.35% | [3] -18.2% | [4] -5.55% | [5] -7.4% | [6] 2.85%

CSCSCC(CO)NC(=O)/C(C)=C\c1c(C)[nH]c(=O)[nH]c1=O (stereo unspecified)
inactive: [1] -3.35% | [2] -2% | [3] -2.35% | [4] -7% | [5] 8.4% | [6] -13.1%

CC(C)c1ccc(OC(=O)Nc2c(Cl)cccc2Cl)cc1
inactive: [1] -18.4% | [2] -27.6% | [3] 5.95% | [4] 5.6% | [5] 7.2% | [6] -3.65%

CCOC(=O)CS(=O)(=O)CS(=O)(=O)CC(=O)OCC
inactive: [1] 10% | [2] 8.35% | [3] 7.85% | [4] 5.55% | [5] 9.95% | [6] 7.25%

CCCCC(=O)NC1=CC(=O)c2ccccc2C1=O
inactive: [1] 41.2% | [2] 30.4% | [3] 47.1% | [4] 29.6% | [5] 56.1% | [6] 45.8%

Cc1ccc(OC(=O)c2ccccc2)cc1CC(Cl)(Cl)Cl
inactive: [1] -0.75% | [2] -6% | [3] -9.3% | [4] -19.3% | [5] 2.8% | [6] -14.3%

N#CC1=C(Nc2ccccc2)SC(c2cccs2)NC1=O (stereo unspecified)
inactive: [1] 12.4% | [2] 4.7% | [3] 20.6% | [4] 16.5% | [5] 11.9% | [6] 23.2%

O=C1CCC(c2ccccc2)C(O)(C(=O)O)C1 (stereo unspecified)
inactive: [1] 6.45% | [2] -8.1% | [3] -13.9% | [4] -5.1% | [5] -14.3% | [6] -24.9%

CCCCCP(=O)(CCC(C)C)CC(C)C (stereo unspecified)
inactive: [1] 8.95% | [2] 7.3% | [3] 20.7% | [4] 28.9% | [5] -10.6% | [6] -6.6%

COc1ccc(/C=C(\CC(=O)c2ccc(Cl)cc2)C(=O)O)cc1
inactive: [1] -21.5% | [2] -8.85% | [3] 6.6% | [4] -30.6% | [5] 1% | [6] -5.8%

Cc1cc(Cc2cccc3ccccc23)nc2c1ccc1ccccc12
inactive: [1] 0.85% | [2] -11.2% | [3] 12.2% | [4] 11% | [5] -13.9% | [6] 17.6%

c1cc2c3c(cccc3c1)-c1nc3ccccc3nc1-2
inactive: [1] -5.1% | [2] -21.4% | [3] -5.2% | [4] 4.05% | [5] 0.2% | [6] 19.8%

CC(=O)OC12C=CC(=O)N1c1ccccc1C(=O)O2 (stereo unspecified)
inactive: [1] 18.4% | [2] 8.8% | [3] 25% | [4] 29.2% | [5] 13.8% | [6] 42.4%

Fc1ccc(-c2ccc(F)cc2)cc1
inactive: [1] -18.6% | [2] -15.4% | [3] -12.1% | [4] -44.9% | [5] -6.8% | [6] -23.1%

Cc1cc(C)[n+](C)c(/C=C/c2cccc([N+](=O)[O-])c2)n1
inactive: [1] 6.55% | [2] -6.95% | [3] 4.85% | [4] 16.4% | [5] 3.4% | [6] 11.1%

N#CC12CC=C(c3ccccc3)N=C1NC(c1ccccc1)=CC2 (stereo unspecified)
inactive: [1] -25.9% | [2] -35.5% | [3] -31.7% | [4] -38.4% | [5] -1.65% | [6] -34.1%

O=C(O)CCc1ccncc1
inactive: [1] 2.25% | [2] 9% | [3] 12.8% | [4] -1.7% | [5] 7.1% | [6] -0.95%

CCC(C)NC(=O)C1C2CCC(C2)C1C(=O)NC(C)CC (stereo unspecified)
inactive: [1] 10.7% | [2] -2.9% | [3] -10.2% | [4] -18.9% | [5] -7.5% | [6] 7%

C/C=C/C=C1/OC(C)=C(C(=O)OCC)C1=O
inactive: [1] 7.95% | [2] -15.6% | [3] 6.55% | [4] 11.4% | [5] -8.95% | [6] -1.9%

NC1=C(O)C(=O)C(c2cccc(O)c2)O1 (stereo unspecified)
inactive: [1] -8.1% | [2] -10.1% | [3] 7.9% | [4] -5.05% | [5] 3.2% | [6] 8.45%

CCCCCCCCCCCCCCCC[N+]1(C)CCC[N+](C)(CCCCCCCCCCCCCCCC)CC1 (stereo unspecified)
inactive: [1] -5.25% | [2] -21% | [3] -2.65% | [4] -22.6% | [5] -8.4% | [6] -0.1%

Nc1nc2ccc([N+](=O)[O-])cc2s1
inactive: [1] 6.15% | [2] -6.45% | [3] 10.8% | [4] -18.4% | [5] -12.8% | [6] -8.1%

C=CCNC(=O)C[n+]1cccc(C(=O)NC)c1
inactive: [1] 22.6% | [2] 8.35% | [3] -9.15% | [4] -5.35% | [5] -0.45% | [6] -17.8%
